According to PubChem BioAssay:
Activity calls are given as the source filed them. Unless noted, the rule behind the calls is not given here.

Experiments:
[1] = system: XIP peptide (Xip251-270) binding; assay: small-molecule binders of XIP peptide, primary screen, biochemical, small-molecule microarray, fluorescence 635/667 nm, 0.1 µg/mL protein (AID 1182); conditions: fluorescent protein binding, 635 nm, higher = more signal, called active from +8 up or from −8 down
XIP peptide (Xip251-270) = assay: small-molecule binders of XIP peptide, primary screen, biochemical, small-molecule microarray, fluorescence 635/667 nm, 0.5 µg/mL protein (AID 1183); conditions: small-molecule microarray binding, fluorescence 635 nm; higher = more signal
[2] = Plasmodium falciparum growth inhibition, primary screen, strain 3D7, DAPI fluorescence, 100 nL (AID 1184);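 note: parasites grown inside human red blood cells in medium with human serum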; conditions: P. falciparum 3D7 growth, 3 d, higher = more signal
[3] = biological target: Homeobox protein Hox-A13 (Mus musculus) (UniProt Q62424); assay: inhibitors of HoxA13-DNA binding, primary screen, biochemical, fluorescence polarization, labeled oligonucleotide (AID 1185); conditions: 15 min, higher = more signal, called active from +8 up or from −8 down
[4] = inhibitors of hydroxyurea-induced Chk1 phosphorylation, primary screen, imaging, HeLa, phospho-Chk1 antibody, percent positive cells (AID 1186); conditions: hydroxyurea-induced phospho-Chk1 immunofluorescence imaging, higher = more signal
[5] = inhibitors of hydroxyurea-induced Chk1 phosphorylation, primary screen, imaging, HeLa, phospho-Chk1 nuclear intensity (AID 1187); conditions: hydroxyurea-induced phospho-Chk1 immunofluorescence imaging, higher = more signal

Chain of Homeobox protein Hox-A13 (Mus musculus) (Q62424 whole entry, looked up): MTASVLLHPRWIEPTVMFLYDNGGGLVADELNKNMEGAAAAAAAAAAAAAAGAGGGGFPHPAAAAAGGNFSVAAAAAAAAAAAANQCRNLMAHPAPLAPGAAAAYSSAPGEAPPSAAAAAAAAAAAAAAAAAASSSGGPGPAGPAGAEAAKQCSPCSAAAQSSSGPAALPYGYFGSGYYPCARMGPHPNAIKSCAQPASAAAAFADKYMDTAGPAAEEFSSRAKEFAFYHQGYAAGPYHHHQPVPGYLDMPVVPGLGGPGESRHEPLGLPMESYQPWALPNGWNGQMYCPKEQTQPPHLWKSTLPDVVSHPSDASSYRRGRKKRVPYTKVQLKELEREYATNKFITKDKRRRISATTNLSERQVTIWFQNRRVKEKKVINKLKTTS

SMILES | composite z-score [1] | composite z-score (XIP peptide (Xip251-270)) | z-score [2] | z-score [3] | z-score [4] | z-score [5]
CC(C)N1C(=O)C[C@@](C(=O)NCC(F)(F)F)(c2ccc([N+](=O)[O-])cc2)[C@H]1c1ccc(CO)cc1 | 0.0334 (inactive) | 0.202 | -1.38 | -2.67 (inactive) | -0.317 (inactive) | -0.273 (inactive)
O=C1OCCC/C=C\[C@H]2OC34C=CCN(Cc5ccccc5)C(=O)[C@H]3N(CCCO)C(=O)[C@@H]4C12 (some centres undefined) | 0.0652 (inactive) | -0.616 | -0.125 | -4.98 (inactive) | -0.58 (inactive) | -0.324 (inactive)
COC(=O)[C@@]1(Cc2ccc(F)cc2)[C@H]2c3cc(C(=O)N4CCCC4)n(CCCNc4ncc(C(F)(F)F)cc4Cl)c3C[C@H]2CN1C(=O)c1ccccc1 | 0.1 (inactive) | 0.716 | -1.41 | -4.2 (inactive) | 0.919 (inactive) | 0.259 (inactive)
[N-]=[N+]=NCc1ccccc1[C@@H]1OC(c2ccc(OCCCO)cc2)=N[C@]1(Cc1ccccc1)C(N)=O | 0.906 (inactive) | 0.689 | -2.13 | -3.49 (inactive) | -0.395 (inactive) | -0.0798 (inactive)
COc1ccc(C(O)C2C=CC3C(=O)N(Cc4ccccc4)C(=O)C3N2n2cnnc2)cc1OCc1ccccc1 (centres undefined) | 0.442 (inactive) | 0.159 | -0.951 | -2.23 (inactive) | -0.537 (inactive) | -0.462 (inactive)
NC(=O)N1C(=O)C2C(C1=O)C1C=C(c3ccc(CO)cc3)C2C(c2cccs2)N1Cc1cccc(OC(F)(F)F)c1 (centres undefined) | 0.0478 (inactive) | -0.814 | -2.86 | -1.04 (inactive) | 0.0422 (inactive) | 0.723 (inactive)
CC(C)C(=C=CC[C@H](O)c1ccc(OCCO)cc1)CCO | 0.427 (inactive) | -0.107 | -2.19 | -3.96 (inactive) | 0.805 (inactive) | 0.505 (inactive)
COC(=O)[C@H](Cc1ccccc1)N1CC2=C[C@@H](C3CC3)n3c(=O)n(C)c(=O)n3[C@H]2[C@@H]1[C@@H](O)Cc1ccccc1 | 0.475 (inactive) | 0.259 | -0.863 | -7.37 (inactive) | 0.183 (inactive) | 1.5 (inactive)
COC(=O)[C@@]1(Cc2ccccc2)N=C(c2ccc(OCCCO)cc2)O[C@H]1c1ccccc1 | 1.16 (inactive) | 0.743 | -1.92 | -4.38 (inactive) | -0.343 (inactive) | -0.094 (inactive)
CC(C)C[C@@H]1NC(=O)[C@H](C(C)C)NC(=O)[C@@]23C(=O)N[C@@H](Cc4ccccc4)C2[C@H](C)[C@@]2(C)O[C@H]2C3/C=C/CC/C=C/CNC1=O (some centres undefined) | 0.758 (inactive) | 0.607 | -1.4 | -6.99 (inactive) | 0.0132 (inactive) | 0.432 (inactive)
CC1(C)[C@@H]2CC(C(O)C3C=CC4C(=O)N(Cc5ccccc5)C(=O)C4N3n3cnnc3)=C[C@H]1C2 (some centres undefined) | 0.902 (inactive) | -0.0686 | -0.101 | -3.19 (inactive) | 0.338 (inactive) | -0.115 (inactive)
O=C1[C@@]23C=C(Br)[C@H](C[C@@H]2CCOC3)[C@@]12CO2 | 0.792 (inactive) | -0.377 | 1.37 | 0.0303 (inactive) | -0.259 (inactive) | -0.561 (inactive)
O=C(NCCN1CCOCC1)C1N=C(c2ccc(OCCCO)cc2)N(c2ccccc2)O1 (centres undefined) | 2.46 (inactive) | 0.738 | -0.122 | -1.6 (inactive) | -0.227 (inactive) | -0.0873 (inactive)
C=CCC(OC(C)=O)[C@@H]1[C@@H](N(Cc2cc3ccccc3o2)C(=O)c2cccc3ccccc23)c2cc(OCCCO)ccc2N1C(=O)c1ccc(-c2ccccc2)cc1 (some centres undefined) | 0.277 (inactive) | 0.287 | -3.01 | -0.424 (inactive) | 0.0396 (inactive) | 0.577 (inactive)
O=C1C[C@@](C(=O)NCC(F)(F)F)(c2ccc([N+](=O)[O-])cc2)[C@@H](c2ccc(CO)cc2I)N1C1CCCCC1 | 0.469 (inactive) | 0.778 | -1.26 | -4.99 (inactive) | -0.171 (inactive) | 0.187 (inactive)
C=C[C@H](C)[C@@H](OC(=O)Nc1ccc(OC)cc1)c1ccc(O)c2ccccc12 | 0.863 (inactive) | 0.251 | 0.0221 | -4.35 (inactive) | -0.025 (inactive) | 0.099 (inactive)
C=C(CCCC)/C(=C/C[C@@H](OC(=O)c1ccncc1)c1ccc(OCCO)cc1)c1cc(C(=O)OC)ccc1OC | 0.35 (inactive) | 0.565 | -2.8 | -3.62 (inactive) | -0.377 (inactive) | 0.106 (inactive)

SMILES | composite z-score [1] | composite z-score (XIP peptide (Xip251-270)) | z-score [2] | z-score [3] | z-score [4] | z-score [5]
C=C[C@H](CO[Si](CC)(CC)CC)N(Cc1ccc(OC(C)=O)c(OC)c1)S(=O)(=O)c1ccc(Br)cc1 | 1.38 (inactive) | 0.88 | 0.378 | 0.476 (inactive) | -0.528 (inactive) | -0.508 (inactive)
O=C1O[C@@H](c2ccccc2)[C@@H](c2ccccc2)N2[C@@H](c3ccccc3OCCO)[C@]3(C(=O)Nc4ccc(C#CC5=CCCCC5)cc43)[C@@H](C(=O)N3CCCCCCC3)[C@H]12 | 5.92 (inactive) | 0.797 | -2 | -13.8 (active) | -0.0478 (inactive) | -0.372 (inactive)
CC(C)OC(=O)C=C1C[C@@H](c2ccccn2)O[C@@H](c2ccccn2)O1 | 1.4 (inactive) | -0.0957 | -0.929 | -5.67 (inactive) | 0.367 (inactive) | 0.129 (inactive)
COC(=O)C(CC#Cc1ccc2c(c1)[C@]1(C(=O)N2)[C@H](C(=O)Nc2nc3ccccc3s2)[C@H]2C(=O)O[C@H](c3ccccc3)[C@H](c3ccccc3)N2[C@@H]1c1ccccc1OCCO)C(=O)OC | 1.5 (inactive) | 0.815 | -2.02 | 2.38 (inactive) | 0.0018 (inactive) | 0.304 (inactive)
C[C@H]1NC(=O)[C@@]23C(=O)N[C@@H](Cc4ccccc4)C2[C@H](C)[C@@]2(C)O[C@H]2C3/C=C/C/C=C\CNC(=O)[C@@H]2CCCN2C1=O (some centres undefined) | 0.091 (inactive) | 0.667 | 0.91 | -3.78 (inactive) | 0.237 (inactive) | 0.087 (inactive)
COC(=O)[C@@]1(Cc2ccc(F)cc2)[C@H]2c3cc(C(=O)N(C)C)n(Cc4cc(F)c(F)c(F)c4)c3C[C@H]2CN1C(=O)c1ccccc1 | 0.0639 (inactive) | 0.626 | -1.66 | -3.48 (inactive) | 0.0893 (inactive) | 0.175 (inactive)
O=C1O[C@H](c2ccccc2)[C@H](c2ccccc2)N2[C@H]1[C@@H](C(=O)N1CCCCCCC1)[C@]1(C(=O)Nc3ccc(C#CCCO)cc31)[C@H]2c1ccccc1OCCO | 9.51 (active) | 1.07 | -2.07 | 4.52 (inactive) | 0.208 (inactive) | 0.259 (inactive)
COC(=O)[C@@]1(Cc2ccc(OC)cc2)[C@@H]2C(=CC(=O)[C@H]2CC(=O)C(=O)N2CCCC2)CN1C(=O)c1ccccc1 | -0.406 (inactive) | 0.161 | -0.918 | -2.39 (inactive) | -0.0101 (inactive) | -0.277 (inactive)
COC(=O)C(CC#Cc1ccc2c(c1)[C@]1(C(=O)N2)[C@H](C(=O)Nc2nc3ccccc3s2)[C@H]2C(=O)O[C@H](c3ccccc3)[C@H](c3ccccc3)N2[C@@H]1c1ccc(O)cc1)C(=O)OC | 0.297 (inactive) | 0.794 | -1.89 | -0.424 (inactive) | -0.558 (inactive) | -1.09 (inactive)
O=C(CS)NCCCCCCNC(=O)[C@@H]1C[C@@H]2C(=O)NCC(=O)N2[C@@H]1c1cccc(OCCO)c1 | 0.67 (inactive) | 0.579 | 0.132 | -2.98 (inactive) | 0.376 (inactive) | 0.376 (inactive)
O[C@@H](Cc1ccccc1)[C@H]1C2C=CCCC=C2CN1Cc1cccc(Cl)c1 (some centres undefined) | 0.164 (inactive) | 0.421 | 0.461 | -7.63 (inactive) | 0.415 (inactive) | 0.0708 (inactive)
CC(C)C(O)C1C=CC2C(=O)N(c3ccccc3)C(=O)C2N1Nc1ccc([N+](=O)[O-])cc1 (centres undefined) | -0.354 (inactive) | -0.266 | 0.935 | -3.78 (inactive) | 0.659 (inactive) | -0.404 (inactive)
Cc1nc2cc(Br)ccc2c(=O)o1 | 0.312 (inactive) | 0.139 | -0.973 | 0.0804 (inactive) | -0.131 (inactive) | 0.134 (inactive)
CC(C)(C)OC(=O)CC[C@]1(C(=O)N2CCOCC2)N=C(c2ccc(OCCCO)cc2)O[C@H]1c1ccccc1N=[N+]=[N-] | 0.472 (inactive) | 0.472 | -2.28 | -5.38 (inactive) | -0.112 (inactive) | 0.0839 (inactive)
Cc1ccc(S[C@]2(C(=O)NCCCN(C)C)CC(=O)N(Cc3cc(C(F)(F)F)cc(C(F)(F)F)c3)[C@@H]2c2ccc(CO)cc2I)cc1 | -0.773 (inactive) | -0.878 | 0.227 | -3.31 (inactive) | 0.522 (inactive) | 0.201 (inactive)
COc1cccc(-c2cccc(=O)o2)c1 | -0.256 (inactive) | 0.688 | 0.0459 | -2.09 (inactive) | 0.317 (inactive) | -0.169 (inactive)
CO[C@H]1O[C@H](CO)[C@@H](OC(=O)Nc2ccc(C(F)(F)F)cc2)[C@H](OC(=O)Nc2ccc3c(c2)OCO3)[C@@H]1OC(=O)Nc1ccc2c(c1)OCO2 | 1.42 (inactive) | 0.901 | -2.09 | -5.46 (inactive) | -0.328 (inactive) | -0.0864 (inactive)
